Consider 49 compounds from PMC12548414.

Each structure is given as a SMILES string. Out of some 1,600 compounds screened, about 20 (1%) showed an effect of 50% or more. The list comes from a sample in which strong results are over-represented; it also holds similar structures and randomly drawn compounds.

The assay has as its system T1, E. coli pLC1021 (luc-trpAt trans-translation reporter).
T1 construct: pLC1021 luc-trpAt reporter strain
Details: species or system Escherichia coli pLC1021; luc-trpAt non-stop luciferase reporter; luminescence rises when trans-translation is inhibited; normalized to KKL-35 and DMSO. Particulars: reporter signal, KKL-35 = 100%; rise means trans-translation inhibition; 2 h, 20 µM. The procedure, abridged: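 Cells carrying the non-stop luc-trpAt reporter were exposed to 20 µM compound for 2 h at room temperature, then Bright-Glo was added and luminescence read at 560 nm after 10 min. Signals were normalised per plate to DMSO and 20 µM KKL-35 wells. Hits: activity one SD above the median; ≥2 biological repeats averaged.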
As to `Cn1nc(-c2ccc3ccccc3c2)cc1[C@H]1CN2CC[C@H]1C[C@@H]2COC(=O)Nc1cccc(C(F)(F)F)c1` [KKL-0323], the “% activation” value amounted to 0%. Take `O=C(Nc1nnc(-c2ccc(Cl)s2)o1)c1ccc(Cl)s1` [KKL-1762]: the “% activation” value was 0%. The value for `CCOC(=O)CSc1nc(C#N)c(SCC(=O)OCC)s1` [KKL-0955] was 12%; that for `COc1ccc2[nH]c(CNCCc3nc4cc(Cl)ccc4[nH]3)cc2c1` [KKL-1215] was 0%.

As for `CCN1CCN(c2cc3c(cc2F)c(=O)c(C(=O)O)cn3C2CC2)CC1` [KKL-0903], the “% activation” value is given as 6%. For the compound `Cc1cc(=O)oc2cc(OCC(=O)OC3CCCCC3)ccc12` [KKL-1250], the “% activation” value is listed as 7%. As for `O=C(C[n+]1nc(CNc2ccc(Cl)cc2)n2c1CCCCC2)c1ccc(Br)cc1` [KKL-1021], the figure is 9%.

In the case of `CSc1nc2nc3c(c(O)n2n1)CCCC3` [KKL-1033], the “% activation” value turned out to be 0%. The value for `COC(=O)[C@@H]1Cc2c([nH]c3ccccc23)[C@H]2C[C@H](NCc3cccnc3)C[C@@H](c3ccc(C(F)(F)F)cc3)N21` [KKL-1613] was 0%. On to `CC1CN(c2ccc([N+](=O)[O-])cc2)CCN1C(=O)c1cccc(Br)c1` (stereo not shown) [KKL-1355], for which the “% activation” value is listed as 0%. `c1ccc(-c2nc3c(c(N4CCN(Cc5cc6ccccc6[nH]5)CC4)n2)CCC3)cc1` [KKL-0483]: the “% activation” value was 0%.

Turning to `Oc1c(CN2CCc3ccccc3C2)cc(Cl)c2cccnc12` [KKL-0391], the “% activation” value turned out to be 42%. Regarding `C#CCOc1cccc(CN2CCn3cccc3C2CC)c1` (stereo not shown) [KKL-0516], the “% activation” value was found to be 0%. For `Cc1[nH]c2ccccc2c1/C=C1\SC(=N)N(c2nccs2)C1=O` [KKL-1143], the “% activation” value was 6%. For the compound `Cc1nc2ccccn2c1C(=O)Nc1ccc(C(C)(C)C)cc1` [KKL-1770], the “% activation” value amounted to 0%.

As for `CCC(C)c1ccc(O)c(NC(=S)NC(=O)c2ccc(-c3ccc(Cl)cc3)o2)c1` (stereo not shown) [KKL-0745], the “% activation” value is recorded as 0%. In the case of `Clc1cc(Br)ccc1OCCCCn1ccnc1` [KKL-1286], the “% activation” value stood at 0%. `COc1ccc(OC)c(NC(=O)Nc2ccc(Cl)c(C(F)(F)F)c2)c1` [KKL-1544]: the “% activation” value is given as 0%. As for `c1ccc(CCNc2ccnc3cc4ccccc4cc23)cc1` [KKL-1051], the figure is 0%. `O=C(Nc1ccc(Oc2cccnc2)cc1)C1Oc2ccccc2O1` [KKL-0696]: the “% activation” value turned out to be 0%.

`Cc1cccc(NC(=S)NC(=O)CC23CC4CC(CC(C4)C2)C3)c1` [KKL-1311]: the “% activation” value is 0%. As for `CCc1ccc(CCC(=O)Nc2ccc(C)cc2)o1` [KKL-1248], the figure is 0%. On to `CN(Cc1ccc(Cl)cc1)C(=O)CCc1nc2ccccc2oc1=O` [KKL-1749], for which the “% activation” value came out at 0%. The value for `Cc1ccc(-c2csc(-c3ccncc3)n2)cc1C` [KKL-0956] was 0%; that for `CCCOC(=O)c1ccc(NC(=S)NC(=O)c2ccc(Cl)cc2)cc1` [KKL-0761] was 3%; that for `CCCCc1cccc(C(=O)Nc2nnc(S(=O)(=O)CCCC)s2)n1` [KKL-1853] was 6%.

For `NC1CCc2nc(-c3ccncc3)nc(Nc3ccc(C(F)(F)F)cc3)c2C1` (stereo not shown) [KKL-0539], the “% activation” value worked out at 620%. As for `COCc1nnc(NC(=O)c2nnn(-c3ccccc3F)c2C)s1` [KKL-0547], the figure is 0%; as for `CCOC(=O)COc1ccc(S(=O)(=O)Nc2c(C)cccc2CC)cc1` [KKL-1460], 0%; as for `O=C(Nc1ccc(-c2nc3ccccc3c(=O)o2)cc1)c1ccccc1I` [KKL-1501], 2%. As for `COC(=O)[C@@H](NC(=O)c1cc(COc2c(F)cccc2F)on1)c1ccccc1` [KKL-0496], the figure is 8%; as for `CCCc1ccc2oc(C(=O)NCCc3ccc(O)cc3)c(C)c2c1` [KKL-1185], 2%; as for `O=C(Nc1ccc(Cl)cc1)Nc1ccc(F)c(F)c1` [KKL-1350], 0%. As for `Cc1ccc(C2(O)CCN(CCNC(=O)c3oc4ccccc4c3C)CC2)cc1` [KKL-0340], the figure is 1%. Regarding `O=C(Cc1ccc(F)cc1)Nc1nc(-c2ccccn2)cs1` [KKL-1688], the “% activation” value is reported as 13%. As for `CCOC(=O)c1c(NC(=O)COc2ccc(C(C)C)cc2)sc2c1CCC2` [KKL-1530], the “% activation” value came out at 0%. For the compound `O=C(Nc1ccc2c(c1)CN(C(=O)/C=C/c1cccs1)CC2)c1ccncc1` [KKL-0616], the “% activation” value amounted to 0%. The value for `CSc1ncc(C(=O)NC2(c3ccccc3)CCCC2)cn1` [KKL-0465] was 0%; that for `CN1CCN(c2cc(-c3ccc(F)cc3)nc(-c3ccncc3)n2)CC1` [KKL-1844] was 0%.

With `c1ccc(-c2nn(-c3ccccc3)cc2CNC2CCCc3c2cnn3-c2ccccn2)cc1` (stereo not shown) [KKL-1169], the “% activation” value is on record as 0%. With `CN(C)c1ccc(N=Nc2nc3ccccc3n2C)cc1` [KKL-1056], the “% activation” value is recorded as 0%. For the compound `Cc1cc(C)c(-n2cccn2)c(CN(CCCn2ccnc2)Cc2ccc(F)cc2)c1` [KKL-1032], the “% activation” value was determined as 8%.

With `COc1ccc(CNCc2cn(-c3cccc(F)c3)nc2-c2ccc(C)o2)cc1` [KKL-0321], the “% activation” value came to 0%. For `Clc1ccc(Nc2nc(-c3ccccn3)cs2)nc1` [KKL-1793], the “% activation” value was 0%. As for `CCn1cc(C(=O)O)c(=O)c2cc(F)c(N3CCNCC3)cc21` [KKL-0831], the figure is 56%; as for `N#Cc1cc2c(ccc3ccccc32)oc1=O` [KKL-1386], 0%; as for `COc1cccc(-c2cc(CC3(O)CCN(Cc4[nH]c5ccc(C)cc5c4C)CC3)on2)c1` [KKL-0315], 0%.

In the case of `O=[N+]([O-])c1cc(O)c2ncccc2c1` [KKL-0003], the “% activation” value stood at 46%. Turning to `Nc1nc(N)c2c(Sc3ccc4ccccc4c3)cccc2n1` [KKL-1710], the “% activation” value is reported as 0%.
